# Several values for one entry are separate records, joined by “and”; a condition that tells them apart may be missing. Equal values may be shown once. Records with an inconclusive call do not appear. A call without a number means that no potency is given here. More than one record can exist for a structure, and the calls need not agree. Activity calls are given as the source filed them. Unless noted, the call rests on the fitted dose curve; in most records, active means well fitted curve in the direction sought with a large enough effect in the repeat runs; inconclusive means weak or mixed curves; inactive means no such curve, though single readings can be large; an effect the other way counts as inactive or inconclusive.
# What was measured:
# [1] = molecular target: Luciferin 4-monooxygenase (Photinus pyralis) (UniProt P08659); assay: qHTS assay to identify small molecule inhibitors of firefly luciferase (AID 1224835); further: nearly all actives have a fitted effect of over 25% in size
# Chain of Luciferin 4-monooxygenase (Photinus pyralis) (P08659 whole entry, looked up): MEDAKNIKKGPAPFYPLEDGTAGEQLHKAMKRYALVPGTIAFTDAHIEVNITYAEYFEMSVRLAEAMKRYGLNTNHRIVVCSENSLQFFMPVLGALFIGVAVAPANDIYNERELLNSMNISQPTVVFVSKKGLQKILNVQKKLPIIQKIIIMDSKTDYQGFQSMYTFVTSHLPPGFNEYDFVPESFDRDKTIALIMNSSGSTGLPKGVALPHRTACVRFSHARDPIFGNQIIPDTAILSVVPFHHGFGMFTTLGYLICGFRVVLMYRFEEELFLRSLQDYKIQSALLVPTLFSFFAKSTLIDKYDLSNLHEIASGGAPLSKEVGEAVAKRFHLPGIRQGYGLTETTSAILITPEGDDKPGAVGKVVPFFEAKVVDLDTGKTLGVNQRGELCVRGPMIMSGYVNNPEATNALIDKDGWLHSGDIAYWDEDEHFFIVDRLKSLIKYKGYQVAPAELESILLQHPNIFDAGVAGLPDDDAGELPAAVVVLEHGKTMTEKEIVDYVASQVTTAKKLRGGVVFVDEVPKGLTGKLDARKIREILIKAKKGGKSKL
# Procedure, shortened: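 Inhibition of purified Photinus luciferase is measured by luminescence. Substrate levels (D-luciferin, ATP) sit at their KM values. Each compound is tested in a concentration series.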
# [2] = qHTS assay to identify small molecule agonists of the constitutive androstane receptor (CAR) signaling pathway - cell viability counter screen (AID 1224836); further: nearly all actives have a fitted effect of over 45% in size
# Procedure, shortened: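 HepG2-CYP2B6-hCAR, 2500 cells/well, 4 h pre-incubation; cpd 15 conc + PK11195 0.75 uM final; 23 h, 37 C/5% CO2; CellTiter-Fluor, fluorescence.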
# [3] = qHTS assay to identify small molecule antagonists of the constitutive androstane receptor (CAR) signaling pathway - cell viability counter screen (AID 1224837); further: nearly all actives have a fitted effect of over 45% in size
# Procedure, shortened: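 In quantitative HTS format, compounds at 15 concentrations were applied to HepG2 cells double-transfected with hCAR and CYP2B6-2.2kb under 50 nM CITCO stimulation; live-cell protease activity was read after 23 hr via CellTiter-Fluor.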
# [4] = molecular target: Nuclear receptor subfamily 1 group I member 3 (Homo sapiens) (UniProt Q14994); assay: qHTS assay to identify small molecule antagonists of the constitutive androstane receptor (CAR) signaling pathway (AID 1224838); further: nearly all actives have a fitted effect of over 40% in size
# Chain of Nuclear receptor subfamily 1 group I member 3 (Homo sapiens) (Q14994 whole entry, looked up): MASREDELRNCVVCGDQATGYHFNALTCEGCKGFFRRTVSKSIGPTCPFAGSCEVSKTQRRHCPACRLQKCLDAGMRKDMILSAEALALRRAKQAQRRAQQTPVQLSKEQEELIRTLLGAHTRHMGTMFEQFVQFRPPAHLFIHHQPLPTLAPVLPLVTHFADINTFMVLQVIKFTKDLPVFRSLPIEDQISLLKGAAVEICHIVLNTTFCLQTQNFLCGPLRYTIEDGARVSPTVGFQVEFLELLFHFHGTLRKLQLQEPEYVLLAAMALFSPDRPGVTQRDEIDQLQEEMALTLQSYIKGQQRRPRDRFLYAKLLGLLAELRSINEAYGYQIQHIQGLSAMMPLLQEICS
# Procedure, shortened: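 CITCO-stimulated (50 nM final) HepG2 cells stably transfected with hCAR and CYP2B6-2.2kb luciferase were exposed to compounds at 15 concentrations for 24 h at 37 C/5% CO2. A luciferase reagent was added and luminescence recorded after 30 min.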
# [5] = molecular target: Nuclear receptor subfamily 1 group I member 3 (Homo sapiens) (UniProt Q14994); assay: qHTS assay to identify small molecule agonists of the constitutive androstane receptor (CAR) signaling pathway (AID 1224839); further: nearly all actives have a fitted effect of over 15% in size
# Procedure, shortened: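 HepG2-CYP2B6-hCAR cells, 2500/well, 4 h pre-incubation; compounds 15 conc.; PK11195 0.75 uM final; 24 h, 37 C/5% CO2; ONE-Glo luciferase read.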
# [6] = molecular target: Thyrotropin receptor (Homo sapiens) (UniProt P16473); assay: qHTS assay to identify small molecule agonists of the thyroid stimulating hormone receptor (TSHR) signaling pathway (AID 1224843; calls by dose curve; further: nearly all actives have a fitted effect of over 45% in size)
# Chain of Thyrotropin receptor (Homo sapiens) (P16473 whole entry, looked up): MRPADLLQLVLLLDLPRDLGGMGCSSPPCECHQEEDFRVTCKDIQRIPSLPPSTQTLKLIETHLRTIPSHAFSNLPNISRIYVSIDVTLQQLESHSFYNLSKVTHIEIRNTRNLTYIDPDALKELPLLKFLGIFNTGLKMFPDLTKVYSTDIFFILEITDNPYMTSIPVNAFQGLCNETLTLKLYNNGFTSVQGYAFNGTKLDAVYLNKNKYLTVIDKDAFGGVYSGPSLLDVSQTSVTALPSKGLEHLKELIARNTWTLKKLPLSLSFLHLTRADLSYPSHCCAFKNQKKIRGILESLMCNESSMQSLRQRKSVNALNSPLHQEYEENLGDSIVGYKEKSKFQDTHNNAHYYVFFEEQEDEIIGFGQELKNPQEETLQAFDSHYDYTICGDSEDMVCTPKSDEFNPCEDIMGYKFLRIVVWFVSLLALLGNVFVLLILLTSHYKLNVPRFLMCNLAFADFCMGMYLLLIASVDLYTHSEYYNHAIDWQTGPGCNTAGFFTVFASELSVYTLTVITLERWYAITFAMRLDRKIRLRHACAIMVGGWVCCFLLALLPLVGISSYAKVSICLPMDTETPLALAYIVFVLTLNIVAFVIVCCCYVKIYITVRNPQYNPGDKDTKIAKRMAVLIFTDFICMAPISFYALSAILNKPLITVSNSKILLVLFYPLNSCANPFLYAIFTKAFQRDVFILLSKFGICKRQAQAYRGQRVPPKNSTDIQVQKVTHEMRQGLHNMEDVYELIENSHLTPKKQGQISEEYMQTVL
# Procedure, shortened: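 A cell-based cAMP HTRF format was run in TSHR-transfected HEK293 cells, 800 per well. Treatment: 30 min, room temperature. Detection: 1 h with labelled cAMP and anti-cAMP cryptate. Concentration-response over 15 points, three replicates.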
# [7] = qHTS assay to identify small molecule agonists of the hypoxia (HIF-1) signaling pathway - cell viability counter screen (AID 1224844; calls by dose curve; further: nearly all actives have a fitted effect of over 50% in size)
# Procedure, shortened: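 Same wells as the HIF-1 reporter screen; ME-180 cells carrying HRE-bla, 17 hr treatment at 37C; CellTiter-Glo luminescence read after 30 min at room temperature.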
# [8] = qHTS assay to identify small molecule agonists of the estrogen related receptor signaling pathway with the pleiotropic PPARgamma coactivator (PGC) from Tox21 10K library (AID 1224842); further: nearly all actives have a fitted effect of over 15% in size
# Procedure, shortened: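 Luminescence from One-Glo (30 min, room temperature) measured after PGC/ERR cells had 18 h at 37 C with pinned compound (23 nL in DMSO). Cells had been seeded at 2,000 per well and pre-incubated 6 h.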
# [9] = qHTS assay to identify small molecule antagonists of the estrogen related receptor signaling pathway with the pleiotropic PPARgamma coactivator (PGC) from Tox21 10K library (AID 1224841; call rule not given here; further: actives are mostly falling curves and most rising ones were filed inactive; nearly all actives have a fitted effect of over 50% in size)
# Procedure, shortened: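 In the PGC/ERR line, DMSO solutions of test chemicals are pin-delivered to 2,000 cells/well six hours after dispensing. Following eighteen hours' incubation, One-Glo reagent is added and luminescence recorded.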
# [10] = qHTS assay to identify small molecule antagonists of the estrogen related receptor signaling pathway with the pleiotropic PPARgamma coactivator (PGC) from Tox21 10K library - cell viability counter screen (AID 1224840; active means well fitted cell-killing curve with a large enough effect in the repeat runs, not every such curve was filed as active; further: nearly all actives have a fitted effect of over 40% in size)
# Procedure, shortened: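 Viability counter screen, PGC/ERR cells: 17.5 h compound exposure at 37 C, CellTiter-Fluor fluorescence endpoint.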
# Potency means the concentration at half of the fitted maximal effect.
SMILES,Potency [1],Potency [2],Potency [3],Potency [4],Potency [5],Potency [6],Potency [7],Potency [8],Potency [9],Potency [10]
C=CC(=O)OCC(CO)(COCC(COC(=O)C=C)(COC(=O)C=C)COC(=O)C=C)COC(=O)C=C,inactive,6.78 µM (active),6.04 µM (active),5.38 µM (active),inactive,6.04 µM (active),2.16 µM (active),,,
CCCCCCOC(=O)c1ccc(O)cc1,31.8 µM (active) and 28.3 µM (active),inactive,inactive,inactive,27.3 µM (active) and 54.5 µM (active),inactive,inactive,30.7 µM (active) and 9.69 µM (active),,
S=c1[nH]c2ccccc2s1,39.9 µM (active),inactive,inactive,inactive,54.5 µM (active),,,inactive,6.11 µM (active),
O=[N+]([O-])c1cc(Cl)c(Cl)c(Cl)c1Cl,inactive,inactive,inactive,inactive,inactive,inactive,,inactive,,
CCCCCCCC[P+](CCCCCCCC)(CCCCCCCC)CCCCCCCC,62.9 µM (active),1.92 µM (active),3.83 µM (active),10.8 µM (active),inactive,inactive,3.45 µM (active),inactive,,
CC(=O)S[C@@H]1CC2=CC(=O)CC[C@]2(C)[C@H]2CC[C@@]3(C)[C@@H](CC[C@@]34CCC(=O)O4)[C@H]12,inactive,inactive,inactive,54.5 µM (active),inactive,inactive,,,,
NNc1nc(-c2ccc([N+](=O)[O-])cc2)cs1,31.7 µM (active),54.5 µM (active),54.5 µM (active),inactive,inactive,,,inactive,48.6 µM (active),
Nc1c2ccccc2nc2ccccc12,inactive,inactive,inactive,956 nM (active) and 1.68 µM (active),inactive,inactive,13.6 µM (active),inactive,53.8 µM (active) and inactive,
Cc1nc(-c2ccc3c(c2)CCN(CCC2CCC(NC(=O)/C=C/c4ccc(F)cc4)CC2)CC3)no1 (stereo not drawn),inactive,inactive,inactive,inactive,inactive,inactive,,,,inactive
CC[C@H]1O[C@]2(CC[C@@H]1C)C[C@@H]1C[C@@H](C/C=C(\C)C[C@@H](C)/C=C/C=C3\CO[C@@H]4[C@H](O)C(C)=C[C@@H](C(=O)O1)[C@]34O)O2,inactive,68 µM (active),60.6 µM (active),,inactive,inactive,21.7 µM (active),inactive,19.2 µM (active),60.6 µM (active)
Nc1ccc(N)c2ccccc12,inactive,30.6 µM (active),30.6 µM (active),,inactive,inactive,,inactive,,54.4 µM (active)
CCCCCCCCS(=O)C(C)Cc1ccc2c(c1)OCO2 (stereo not drawn),inactive,inactive,inactive,inactive,,inactive,inactive,,,inactive
O=C(Oc1ccccc1)c1ccccc1C(=O)Oc1ccccc1,inactive,inactive,inactive,inactive,inactive,,inactive,,,
Cc1ccc(-n2nc(C(C)(C)C)cc2NC(=O)Nc2ccc(OCCN3CCOCC3)c3ccccc23)cc1,inactive,inactive,inactive,inactive,,,,inactive,,inactive
CC(=O)N1CCN(c2ccc(OC[C@H]3CO[C@](Cn4ccnc4)(c4ccc(Cl)cc4Cl)O3)cc2)CC1,inactive,48.6 µM (active),48.6 µM (active),inactive,,,49 µM (active),inactive,27.3 µM (active),24.3 µM (active)
COc1ccc(-c2ccc3cc(C(=O)O)ccc3c2)cc1C12CC3CC(CC(C3)C1)C2,inactive,inactive,inactive,,inactive,inactive,,inactive,,inactive
CN(C/C=C/C#CC(C)(C)C)Cc1cccc2ccccc12,inactive,inactive,inactive,inactive,,inactive,inactive,,,inactive
CCCCC(CC)CN=C(N)NC(N)=NCCCCCCN=C(N)NC(N)=NCC(CC)CCCC (stereo not drawn),inactive,26.6 µM (active),23.7 µM (active),,,,23.9 µM (active),inactive,23.7 µM (active),16.8 µM (active)
CC/C(=C(\c1ccc(O)cc1)c1ccc(OCCN(C)C)cc1)c1ccccc1,inactive,68.7 µM (active),68.7 µM (active),,inactive,,55.1 µM (active),inactive,,
NC(=O)CC[C@@H]1NC(=O)[C@H](Cc2ccccc2)NC(=O)[C@H](Cc2ccc(O)cc2)NC(=O)CCSSC[C@@H](C(=O)N2CCC[C@H]2C(=O)N[C@@H](CCCN=C(N)N)C(=O)NCC(N)=O)NC(=O)[C@H](CC(N)=O)NC1=O,inactive,inactive,inactive,inactive,,inactive,inactive,,,inactive
CCCCCOc1ccccc1/C(=C\SC)n1ccnc1,inactive,inactive,inactive,,,21.1 µM (active),21.3 µM (active),inactive,15 µM (active),inactive
O=[N+]([O-])c1ccccc1Nc1ccccc1,inactive,inactive,inactive,inactive,,inactive,inactive,,,inactive
CSc1ccc(C(=O)c2[nH]c(=O)[nH]c2C)cc1,inactive,inactive,inactive,,inactive,,,,,
CCCCC(CC)COC(=O)c1ccccc1C(=O)O (stereo not drawn),inactive,inactive,inactive,,inactive,,,inactive,,inactive

# — PubChem BioAssay (Tox21)
